Source: PubChem BioAssay (Tox21)
Values joined by “and” are separate entries in the source; they are usually repeats but may differ in a detail not shown here. Identical values can stand only once. Results filed as inconclusive are left out. Entries that show only a call come without a potency. Some compounds were tested as several samples or in several runs, with calls that do not always agree. Active and inactive are the calls of the source. Calls come from the whole dose curve; as a rule, active = well fitted inhibition curve with a large enough effect in the repeat runs; inconclusive = weak or mixed curves; inactive = no such curve, though single readings can be large or run the other way.

biological target: Estrogen receptor (Homo sapiens) (UniProt P03372); experiment: qHTS assay to identify small molecule antagonists of the estrogen receptor alpha (ER-alpha) signaling pathway using the BG1 cell line in the presence of 0.1 nM 17-beta-estradiol (AID 1259244); conditions: VM7Luc4E2 (BG1) ERE-luciferase, antagonist mode, 0.1 nM E2, 22 h; series mostly up to 92.4 µM; note: nearly all actives have a fitted effect of over 50% in size
Sequence (P03372 whole entry, looked up): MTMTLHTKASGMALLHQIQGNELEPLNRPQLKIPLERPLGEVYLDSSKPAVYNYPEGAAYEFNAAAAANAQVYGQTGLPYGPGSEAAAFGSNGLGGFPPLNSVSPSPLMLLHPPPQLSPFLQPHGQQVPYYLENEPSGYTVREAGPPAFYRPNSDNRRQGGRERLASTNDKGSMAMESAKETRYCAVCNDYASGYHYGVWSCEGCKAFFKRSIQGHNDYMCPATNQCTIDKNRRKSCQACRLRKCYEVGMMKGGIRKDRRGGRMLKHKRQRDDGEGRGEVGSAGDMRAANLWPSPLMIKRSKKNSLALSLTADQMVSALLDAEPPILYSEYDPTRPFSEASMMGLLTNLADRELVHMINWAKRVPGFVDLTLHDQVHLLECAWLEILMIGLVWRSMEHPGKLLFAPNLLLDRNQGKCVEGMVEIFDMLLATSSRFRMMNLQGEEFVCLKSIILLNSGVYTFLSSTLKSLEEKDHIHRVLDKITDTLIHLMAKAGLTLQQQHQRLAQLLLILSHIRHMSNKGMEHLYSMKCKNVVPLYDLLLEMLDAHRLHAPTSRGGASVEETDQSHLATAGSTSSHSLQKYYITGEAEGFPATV
Excerpt: National Center for Advancing Translational Sciences [NCATS]
NIH Chemical Genomics Center [NCGC]
U.S. Environmental Protection Agency [EPA]
National Institutes of Environmental Health Sciences [NIEHS]
National Toxicology Program [NTP]
U.S. Food and Drug Administration [FDA]
Estrogen receptor (ER), a member of the nuclear hormone receptor plays an important role in development, metabolic homeostasis and reproduction. Two subtypes of ER, ER-alpha and ER-beta, have similar expression patterns with some uniqueness in both types. Endocrine disrupting chemicals (EDCs) and their interactions with steroid hormone receptors like ER causes disruption of normal endocrine function. Therefore, it is important to understand the effect of environmental chemicals in ER signaling pathway. For identifying ER antagonists, VM7Luc4E2 cell line was used to screen against Tox21 compound libraries.
VM7Luc4E2 cell line (provided by Denison MS, University of California) endogenously express full-length ER-alpha and is stably transfected with a plasmid containing four estrogen responsive elements (ERE) upstream of a luciferase reporter gene. The current screening for identification of ER-alpha inhibitors against Tox21 compound libraries used lower concentration (0.1 nM) of 17beta-Estradiol as a stimulator.
Tox21 Assay Protocol Summary:
VM7Luc4E2 cells were cultured in phenol red free assay medium containing 10% charcoal stripped FBS for 5 days prior to the assay. The cells were dispensed at 4,000 cells/well in 4 uL of assay medium into white wall/solid-bottom 1536-well plates (Corning Life Sciences, Corning, NY) using a Multidrop Combi (ThermoFisher Scientific, Waltham, MA) dispenser. After the assay plates were incubated at 37C and 5% CO2 for 24 hr, 23 nL of compounds dissolved in DMSO, positive controls or DMSO only was transferred to the assay plates by a Pintool station (Kalypsys, San Diego, CA). The transfer of compounds was followed by the addition of 1 uL of 0.1 nM (final concentration) agonist (17beta-Estradiol)/assay medium using a Flying Reagent Dispenser (FRD, Aurora Discovery, San Diego, CA). The plates were incubated at 37C and 5% CO2 for 22 hr. For luciferase reporter gene assay, 4 uL of ONE-Glo reagent (Promega Corporation, Madison, WI) was added to each well using the FRD and after 30 min incubation at room temperature luminescence intensity was measured using ViewLux plate reader (PerkinElmer, Shelton, CT).
Potency is the fitted concentration of half-maximal effect.

SMILES | Potency
NCCO | inactive
CCCNC(C)C(=O)Nc1ccccc1C (stereo not given) | inactive
O=C(O[C@@H]1Cc2c(O)cc(O)cc2O[C@@H]1c1cc(O)c(O)c(O)c1)c1cc(O)c(O)c(O)c1 | inactive
OCCN1CCNCC1 | inactive
OCC(CO)N[C@H]1C[C@](O)(CO)[C@@H](O)[C@H](O)[C@H]1O | inactive
CCC(C)(Oc1ccc(C2(c3ccc(OC(C)(CC)C(=O)O)cc3)CCCCC2)cc1)C(=O)O (stereo not given) | inactive
O=C1Nc2ccccc2C1(c1ccc(O)cc1)c1ccc(O)cc1 | 486 nM (active) and 237 nM (active)
Nc1ccc(O)cc1 | 28.4 µM (active) and inactive
COC(=O)c1cccc(C(=O)OC)c1 | inactive
c1ccc2c(c1)CCCC2C1=NCCN1 (stereo not given) | inactive
CO[Si](OC)(OC)c1ccccc1 | inactive
CC[C@@H](N)CO | inactive
CC(=O)CC(=O)Nc1ccc2[nH]c(=O)[nH]c2c1 | inactive
O=C1OC2(c3ccc(O)cc3Oc3cc(O)ccc32)c2ccccc21 | inactive
CC1COC(=O)O1 (stereo not given) | inactive
c1ccc2c(c1)-c1cccc3c1c-2cc1ccccc13 | inactive
CCCCCCCCCCCCCC[P+](CCCC)(CCCC)CCCC | 2.71 µM (active) and 4.33 µM (active)
Cc1cc(C2(c3cc(C)c(O)cc3C)OS(=O)(=O)c3ccccc32)c(C)cc1O | inactive
c1cnc2cc3c(cc2n1)C1CNCC3C1 | inactive
O=C(Oc1ccccc1)c1ccccc1O | inactive

SMILES | Potency
CCc1ccc(C(c2ccc(CC)cc2)C(Cl)Cl)cc1 | inactive
CCCOC(=O)c1cc(O)c(O)c(O)c1 | inactive
CCn1c2ccccc2c2cc(N)ccc21 | inactive
NC(N)=Nc1nc(CSCC/C(N)=N/S(N)(=O)=O)cs1 | inactive
CCOc1ccccc1C(N)=O | inactive
Clc1ccc2c(c1)C(N1CCNCC1)=Nc1ccccc1O2 | inactive
O=Nc1ccc(Nc2ccccc2)cc1 | inactive
C1COC(NC(C2CC2)C2CC2)=N1 | inactive
C=CC(=O)OCCCCCCOC(=O)C=C | inactive
Cc1cccc([N+](=O)[O-])c1C(=O)O | inactive
COc1cc(C(=S)N2CCOCC2)ccc1O | inactive
O=C1NCC2(CCN(CCc3ccccc3)CC2)O1 | inactive
Oc1c(Cl)cc(Cl)cc1Sc1cc(Cl)cc(Cl)c1O | 12.2 µM (active) and 17.5 µM (active) and 15.4 µM (active)
CCC(C)(C)C(=O)O[C@H]1C[C@@H](C)C=C2C=C[C@H](C)[C@H](CC[C@@H]3C[C@@H](O)CC(=O)O3)[C@H]21 | inactive
Cc1cc(Cc2cc(C)cc(C(C)(C)C)c2O)c(O)c(C(C)(C)C)c1 | 27.4 µM (active)
O=C(Nc1ccccc1SSc1ccccc1NC(=O)c1ccccc1)c1ccccc1 | 27.4 µM (active) and inactive
O=C(O)c1cccc(C(=O)O)c1 | inactive
CCN1CCCC1CNC(=O)c1cc(S(=O)(=O)CC)c(N)cc1OC (stereo not given) | inactive
CC(=O)OCCOCCOCCOC(C)=O | inactive
CC(C)(C)NCC(O)COc1ccccc1OCC1CCCO1 (stereo not given) | inactive
